Laboratory results reported in PubChem BioAssay (Tox21).
Values joined by “and” are separate entries in the source; they are usually repeats but may differ in a detail not shown here. Identical values can stand only once. Inconclusive results are not listed. Some compounds were tested as several samples or in several runs, with calls that do not always agree. Active and inactive are the calls of the source. Unless noted, calls follow the shape of the dose curve; as a rule, active = well fitted curve in the direction sought with a large enough effect in the repeat runs; inconclusive = weak or mixed curves; inactive = no such curve, though single readings can be large; an effect the other way counts as inactive or inconclusive.

What was measured:
[1] = molecular target: Aryl hydrocarbon receptor (Homo sapiens) (UniProt P35869); assay: qHTS assay to identify small molecule that activate the aryl hydrocarbon receptor (AhR) signaling pathway (AID 743085); also: nearly all actives have a fitted effect of over 15% in size; also: potency is read from the fitted curve at half-maximal effect;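 as to activation: HG2L7.5c1 human HepG2 liver cells with stably integrated DRE-driven firefly reporter; series mostly up to about 70 µM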
Chain of Aryl hydrocarbon receptor (Homo sapiens) (P35869 whole entry, looked up): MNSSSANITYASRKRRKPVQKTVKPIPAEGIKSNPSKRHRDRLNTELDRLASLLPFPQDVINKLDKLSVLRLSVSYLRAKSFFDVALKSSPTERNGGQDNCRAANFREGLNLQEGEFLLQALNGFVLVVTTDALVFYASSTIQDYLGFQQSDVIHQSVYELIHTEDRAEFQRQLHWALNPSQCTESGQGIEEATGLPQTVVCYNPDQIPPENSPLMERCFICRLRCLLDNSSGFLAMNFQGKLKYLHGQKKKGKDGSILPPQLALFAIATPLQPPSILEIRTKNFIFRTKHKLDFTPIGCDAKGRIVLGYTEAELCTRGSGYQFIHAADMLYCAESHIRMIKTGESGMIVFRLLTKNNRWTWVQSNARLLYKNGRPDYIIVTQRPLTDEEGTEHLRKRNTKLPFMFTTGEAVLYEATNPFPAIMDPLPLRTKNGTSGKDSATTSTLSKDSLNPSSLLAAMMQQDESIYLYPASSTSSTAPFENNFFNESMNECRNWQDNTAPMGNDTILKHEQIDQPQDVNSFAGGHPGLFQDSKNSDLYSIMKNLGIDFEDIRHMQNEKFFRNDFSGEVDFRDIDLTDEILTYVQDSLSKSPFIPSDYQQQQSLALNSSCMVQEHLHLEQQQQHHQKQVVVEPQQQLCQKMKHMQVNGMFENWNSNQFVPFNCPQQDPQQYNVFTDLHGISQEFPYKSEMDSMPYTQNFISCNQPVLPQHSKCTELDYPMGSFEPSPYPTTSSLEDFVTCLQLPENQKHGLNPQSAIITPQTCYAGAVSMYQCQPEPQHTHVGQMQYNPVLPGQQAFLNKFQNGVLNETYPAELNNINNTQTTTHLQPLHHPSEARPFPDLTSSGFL
Procedure, shortened: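 Stably transfected human liver carcinoma cells (HG2L7.5c1; 20 DRE-firefly luciferase) were incubated 5 h, dosed, and kept 24 h at 37C. Agonism was scored from increased luciferase luminescence.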

[2] = qHTS assay to identify small molecule that activate the aryl hydrocarbon receptor (AhR) signaling pathway - cell viability counter screen (AID 743086); also: nearly all actives have a fitted effect of over 45% in size; also: potency is read from the fitted curve at half-maximal effect
Procedure, shortened: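 HepG2-AhR-luc (HG2L7.5c1) cells, 4000/well, were preincubated 5 h at 37C, exposed to compound in qHTS format for 24 hr at 37C, then given CellTiter-Fluor for 30 min; viability was read as fluorescence in the reporter wells.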

[3] = qHTS assay to identify small molecule antagonists of the peroxisome proliferator-activated receptor gamma (PPARg) signaling pathway - cell viability counter screen (AID 743194); also: nearly all actives have a fitted effect of over 55% in size
Procedure, shortened: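 PPARg-UAS-bla HEK293H cells were plated, rested 5 h at 37 C, then treated with compounds plus rosiglitazone (50 nM final) for 17 h at 37 C; viability was then read by CellTiter-Glo luminescence after 30 min at room temperature.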

[4] = qHTS assay for small molecule agonists of the antioxidant response element (ARE) signaling pathway (AID 743202; active = well fitted activation curve with a large enough effect in the signal ratio in the repeat runs, not every such curve was filed as active; the % refers to the signal ratio; also: potency is read from the fitted curve at half-maximal effect)
Procedure, shortened: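 Read-out: LiveBLAzer B/G FRET substrate fluorescence after 2 h at room temperature, following 16 h compound treatment at 37 C of HepG2 cells carrying an ARE-driven beta-lactamase reporter.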

[5] = qHTS assay for small molecule agonists of the antioxidant response element (ARE) signaling pathway - cell viability counter screen (AID 743203; calls by dose curve; also: nearly all actives have a fitted effect of over 55% in size)
Procedure, shortened: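 Compounds in DMSO were pinned onto ARE-bla HepG2 cells plated 5 hrs earlier at 2,000 cells/well. Sixteen hours later at 37C/5% CO2, CellTiter-Glo was added and luminescence measured after 30 min at room temperature.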

[6] = qHTS assay for small molecule activators of the heat shock response signaling pathway - cell viability counter screen (AID 743209); also: nearly all actives have a fitted effect of over 50% in size
Procedure, shortened: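 Counter screen for cytotoxicity in HeLa HSE-bla reporter cells. Treatment was 5 h at 37 C; viability was detected by luminescent ATP assay (CellTiter-Glo) in the same wells as the beta-lactamase read.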

[7] = qHTS assay for small molecule activators of the heat shock response signaling pathway (AID 743210; active = well fitted activation curve with a large enough effect in the signal ratio in the repeat runs, with a control signal flat, not every such curve was filed as active; the % refers to the signal ratio; also: series mostly up to about 63 µM)
Procedure, shortened: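 HSE-bla HeLa cells (beta-lactamase reporter under heat shock response elements) were exposed to compounds for 5 h at 37 C, then loaded with LiveBLAzer B/G FRET substrate for 2.5 h at room temperature before fluorescence reading.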

[8] = qHTS assay to identify small molecule agonists of the peroxisome proliferator-activated receptor delta (PPARd) signaling pathway - cell viability counter screen (AID 743211); also: nearly all actives have a fitted effect of over 55% in size
Procedure, shortened: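 In the same wells used for beta-lactamase reporter measurement, cytotoxicity is scored by CellTiter-Glo. HEK293H PPARd-bla cells receive compound for 17 h at 37C following a 5 h settling period.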

[9] = molecular target: Peroxisome proliferator-activated receptor delta (Homo sapiens) (UniProt Q03181); assay: qHTS assay to identify small molecule agonists of the peroxisome proliferator-activated receptor delta (PPARd) signaling pathway (AID 743212; calls by dose curve)
Chain of Peroxisome proliferator-activated receptor delta (Homo sapiens) (Q03181 whole entry, looked up): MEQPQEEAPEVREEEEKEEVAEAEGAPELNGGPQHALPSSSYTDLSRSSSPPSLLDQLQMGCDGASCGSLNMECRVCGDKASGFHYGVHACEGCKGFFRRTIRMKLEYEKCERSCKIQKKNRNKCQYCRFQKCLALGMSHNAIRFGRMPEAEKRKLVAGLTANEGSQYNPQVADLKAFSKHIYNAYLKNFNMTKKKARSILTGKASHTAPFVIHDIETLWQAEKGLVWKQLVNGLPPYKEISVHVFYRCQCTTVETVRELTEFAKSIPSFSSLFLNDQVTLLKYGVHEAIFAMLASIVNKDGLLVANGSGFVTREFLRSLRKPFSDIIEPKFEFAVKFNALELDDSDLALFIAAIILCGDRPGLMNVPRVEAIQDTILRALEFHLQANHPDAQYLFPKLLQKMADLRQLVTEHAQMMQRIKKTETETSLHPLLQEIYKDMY
Procedure, shortened: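 GeneBLAzer PPARd UAS-bla HEK293H cells (beta-lactamase reporter under UAS control), plated and rested 5 h at 37 C, then exposed to compounds in DMSO at 37 C; LiveBLAzer B/G FRET substrate added, 2 h room temperature, fluorescence read.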

[10] = qHTS assay to identify small molecule antagonists of the peroxisome proliferator-activated receptor delta (PPARd) signaling pathway - cell viability counter screen (AID 743213); also: nearly all actives have a fitted effect of over 50% in size
Procedure, shortened: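 Luminescence from CellTiter-Glo, added after the bla read and incubated 30 min at room temperature, gives viability of HEK293H PPARd-bla cells exposed to compounds for 17 h at 37 C with 300 nM L165041.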

[11] = molecular target: Peroxisome proliferator-activated receptor delta (Homo sapiens) (UniProt Q03181); assay: qHTS assay to identify small molecule antagonists of the peroxisome proliferator-activated receptor delta (PPARd) signaling pathway (AID 743215; active = well fitted inhibition curve with a large enough effect in the signal ratio in the repeat runs, not every such curve was filed as active; the % refers to the signal ratio;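 also: cells stimulated with agonist L165041 at 300 nM final during compound exposure; series mostly up to about 62 µM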)
Procedure, shortened: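 With L165041 present at 300 nM final, compounds were incubated 17 h at 37 C on PPARd UAS-bla HEK293H cells. A FRET-based beta-lactamase substrate was then applied for 2 h at room temperature and fluorescence intensity recorded.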

[12] = molecular target: Bile acid receptor (Homo sapiens) (UniProt Q96RI1); assay: qHTS assay to identify small molecule antagonists of the farnesoid-X-receptor (FXR) signaling pathway (AID 743217; active = well fitted inhibition curve with a large enough effect in the signal ratio in the repeat runs, not every such curve was filed as active; the % refers to the signal ratio)
Chain of Bile acid receptor (Homo sapiens) (Q96RI1 whole entry, looked up): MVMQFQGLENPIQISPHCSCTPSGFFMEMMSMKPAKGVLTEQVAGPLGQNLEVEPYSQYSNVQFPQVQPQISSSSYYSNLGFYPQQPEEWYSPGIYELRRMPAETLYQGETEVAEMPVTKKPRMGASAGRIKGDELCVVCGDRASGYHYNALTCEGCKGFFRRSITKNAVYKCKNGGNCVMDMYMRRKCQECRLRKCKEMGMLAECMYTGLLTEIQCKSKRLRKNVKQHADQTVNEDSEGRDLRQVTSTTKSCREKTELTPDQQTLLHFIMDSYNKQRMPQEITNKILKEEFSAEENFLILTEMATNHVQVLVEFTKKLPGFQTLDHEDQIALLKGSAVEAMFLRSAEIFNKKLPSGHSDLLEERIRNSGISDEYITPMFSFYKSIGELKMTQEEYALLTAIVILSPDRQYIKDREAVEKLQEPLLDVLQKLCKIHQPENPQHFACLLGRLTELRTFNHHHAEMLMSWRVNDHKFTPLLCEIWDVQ
Procedure, shortened: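 In this cell-based antagonist screen, inhibition of CDCA-driven (50 uM final) UAS-beta-lactamase expression in HEK 293T cells was measured by FRET fluorescence following 16 h compound exposure at 37 °C.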

[13] = qHTS assay to identify small molecule agonists of the farnesoid-X-receptor (FXR) signaling pathway - cell viability counter screen (AID 743218); also: nearly all actives have a fitted effect of over 45% in size
Procedure, shortened: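 After 16 h at 37 C with test compounds, FXR-bla HEK 293T cells were given LiveBLAzer B/G substrate for 2 h at RT and then CellTiter-Glo; luminescence was taken after 30 min.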

[14] = molecular target: Bile acid receptor (Homo sapiens) (UniProt Q96RI1); assay: qHTS assay to identify small molecule agonists of the farnesoid-X-receptor (FXR) signaling pathway (AID 743220; active = well fitted activation curve with a large enough effect in the signal ratio in the repeat runs, not every such curve was filed as active; the % refers to the signal ratio)
Procedure, shortened: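 Beta-lactamase reporter under UAS control in GeneBLAzer FXR HEK 293T cells (5000/well) measured with LiveBLAzer FRET substrate after 2 h at room temperature. Compound exposure lasted 16 h at 37C.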

[15] = qHTS assay to identify small molecule antagonists of the farnesoid-X-receptor (FXR) signaling pathway - cell viability counter screen (AID 743221; active = well fitted cell-killing curve with a large enough effect in the repeat runs, not every such curve was filed as active; also: nearly all actives have a fitted effect of over 50% in size)
Procedure, shortened: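 Here viability was scored by luminescence after CellTiter-Glo addition to wells already read for beta-lactamase. Prior treatment: compound plus CDCA (50 uM final), 16 h, 37 C, HEK 293T FXR-bla cells.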

[16] = qHTS assay to identify small molecule agonists of the vitamin D receptor (VDR) signaling pathway - cell viability counter screen (AID 743224); also: series mostly up to about 63 µM; nearly all actives have a fitted effect of over 50% in size
Procedure, shortened: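 Here cell health was gauged by luminescent ATP detection (CellTiter-Glo, 30 min RT) in VDR-bla cells that had been incubated with test compounds for 16 h at 37C and 5% CO2.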

[17] = molecular target: Vitamin D3 receptor (Homo sapiens) (UniProt P11473); assay: qHTS assay to identify small molecule agonists of the vitamin D receptor (VDR) signaling pathway (AID 743222; calls by dose curve)
Chain of Vitamin D3 receptor (Homo sapiens) (P11473 whole entry, looked up): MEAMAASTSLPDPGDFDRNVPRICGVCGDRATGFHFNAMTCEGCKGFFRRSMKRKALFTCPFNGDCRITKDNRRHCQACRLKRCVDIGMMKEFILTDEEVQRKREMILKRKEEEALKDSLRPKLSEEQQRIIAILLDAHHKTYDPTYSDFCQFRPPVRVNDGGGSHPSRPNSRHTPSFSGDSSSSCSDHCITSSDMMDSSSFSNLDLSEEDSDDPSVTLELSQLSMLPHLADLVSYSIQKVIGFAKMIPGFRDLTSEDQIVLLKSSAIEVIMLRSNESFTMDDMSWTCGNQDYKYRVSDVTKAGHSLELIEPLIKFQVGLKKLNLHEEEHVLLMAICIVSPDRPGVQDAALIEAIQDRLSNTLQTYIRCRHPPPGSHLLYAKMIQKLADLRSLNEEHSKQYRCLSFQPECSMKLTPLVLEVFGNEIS
Procedure, shortened: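 VDR-bla cells were seeded, left 4 h, treated with compounds in DMSO for 16 h, incubated 2 h at RT with B/G FRET substrate, and read for fluorescence.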

[18] = molecular target: Vitamin D3 receptor (Homo sapiens) (UniProt P11473); assay: qHTS assay to identify small molecule antagonists of the vitamin D receptor (VDR) signaling pathway (AID 743223; active = well fitted inhibition curve with a large enough effect in the signal ratio in the repeat runs, not every such curve was filed as active; the % refers to the signal ratio)
Procedure, shortened: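 Inhibition of agonist-driven VDR signalling is scored in VDR-bla cells: 3 nM final 1alpha,25-dihydroxyvitamin D3 plus compound, 16 h at 37C, then beta-lactamase detection by FRET substrate fluorescence after 2 h.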

[19] = molecular target: Peroxisome proliferator-activated receptor gamma (Homo sapiens) (UniProt P37231); assay: qHTS assay to identify small molecule agonists of the peroxisome proliferator-activated receptor gamma (PPARg) signaling pathway (AID 743094; active = well fitted activation curve with a large enough effect in the signal ratio in the repeat runs, not every such curve was filed as active; the % refers to the signal ratio)
Chain of Peroxisome proliferator-activated receptor gamma (Homo sapiens) (P37231 whole entry, looked up): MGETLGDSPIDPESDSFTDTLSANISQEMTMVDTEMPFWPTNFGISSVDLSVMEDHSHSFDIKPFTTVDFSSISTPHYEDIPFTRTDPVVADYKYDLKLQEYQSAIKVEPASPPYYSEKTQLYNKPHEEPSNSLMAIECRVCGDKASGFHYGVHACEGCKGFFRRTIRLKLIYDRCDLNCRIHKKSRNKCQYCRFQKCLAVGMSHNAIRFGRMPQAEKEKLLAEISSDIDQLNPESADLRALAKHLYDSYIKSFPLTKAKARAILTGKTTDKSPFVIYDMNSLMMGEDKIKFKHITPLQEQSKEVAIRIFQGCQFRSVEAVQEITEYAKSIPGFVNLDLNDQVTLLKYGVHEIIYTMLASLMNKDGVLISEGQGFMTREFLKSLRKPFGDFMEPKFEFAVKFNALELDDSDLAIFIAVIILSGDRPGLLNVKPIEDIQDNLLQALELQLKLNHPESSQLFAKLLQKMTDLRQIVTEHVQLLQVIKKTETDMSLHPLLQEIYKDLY
Procedure, shortened: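 Following 5 h plating at 37C, PPARg-bla HEK293H cells receive compound or DMSO for 17 h; fluorescence intensity is recorded after LiveBLAzer B/G loading for 1 h at room temperature.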

[20] = molecular target: Peroxisome proliferator-activated receptor gamma (Homo sapiens) (UniProt P37231); assay: qHTS assay to identify small molecule antagonists of the peroxisome proliferator-activated receptor gamma (PPARg) signaling pathway (AID 743191; calls by dose curve; also: series mostly up to about 63 µM; nearly all actives have a fitted effect of over 30% in size)
Procedure, shortened: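 GeneBLAzer PPARg UAS-bla HEK293H cells carrying a UAS-driven beta-lactamase reporter were plated at 3000 cells/well, preincubated 5 h at 37C, then given compound for 17 h at 37C; LiveBLAzer B/G FRET substrate was read after 1 h at room temperature.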

Measured: Potency

Cc1ccc(C)c(OCCCC(C)(C)C(=O)O)c1
inactive: [2] | [3] | [4] | [5] | [6] | [7] | [8] | [9] | [10] | [11] | [12] | [13] | [14] | [15] | [16]
inactive and 48.9 µM (active): [1]

O=C1CN(/N=C/c2ccc([N+](=O)[O-])o2)C(=O)N1
active: [2] 30.5 µM and 48.6 µM | [4] 17.2 µM and 26.6 µM
inactive: [1] | [3] | [6] | [7] | [8] | [9] | [10] | [13] | [15] | [17] | [18] | [16]

CC(C)[C@@H]1CC[C@@H](C)C[C@H]1O
inactive: [1] | [2] | [19] | [20] | [3] | [4] | [5] | [6] | [8] | [9] | [10] | [11] | [12] | [13] | [14] | [15] | [17] | [18] | [16]

CC(O)C(=O)O (configuration not stated)
inactive: [1] | [2] | [3] | [4] | [5] | [6] | [7] | [8] | [9] | [10] | [11] | [12] | [13] | [14] | [15] | [17] | [18] | [16]

N=C(N)c1ccc(OCCCCCOc2ccc(C(=N)N)cc2)cc1
inactive: [2] | [19] | [3] | [5] | [6] | [7] | [8] | [9] | [10] | [13] | [15] | [17] | [18] | [16]

COc1c2occc2cc2ccc(=O)oc12
inactive: [2] | [3] | [4] | [5] | [6] | [8] | [10] | [12] | [13] | [14] | [15] | [17] | [18] | [16]

Cc1cc(=O)n(-c2ccccc2)n1C
inactive: [1] | [2] | [19] | [20] | [3] | [4] | [5] | [6] | [8] | [10] | [12] | [13] | [14] | [15] | [17] | [18] | [16]
